Measured values taken from PubChem BioAssay (NCATS).
Results filed as inconclusive are left out. A call without a number means that no potency is given here. The source made the active and inactive calls. The call rests on the fitted dose curve; in most records, active means well fitted curve in the direction sought with a large enough effect; inconclusive means small, poorly fitted or top-dose-only effect, or another doubt; inactive means no such curve, though single readings can be large; an effect the other way counts as inactive or inconclusive.

Legend:
[1] = qHTS of pediatric cancer cell lines to identify multiple opportunities for drug repurposing: Primary screen for TC32 cells (AID 1347089); further: nearly all actives have a fitted effect of over 60% in size; further: potency means the concentration at half of the fitted maximal effect
Method in brief: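 Luminescent ATP read-out (CellTiter-Glo) of metabolically active TC32 cells after 48 h exposure. Concentration-response curves came from 11-point (MIPE, 0.78 nM–46 µM) or 8-point (NPC, 0.59 nM–46 µM) primary titrations; follow-up used 11 points.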

[2] = qHTS of pediatric cancer cell lines to identify multiple opportunities for drug repurposing: Primary screen for DAOY cells (AID 1347090); further: nearly all actives have a fitted effect of over 55% in size; further: potency means the concentration at half of the fitted maximal effect
Method in brief: (§1)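 Cell viability, CellTiter-Glo luminescence; 500-1,000 cells/well, 8- or 11-point titration, 48 h compound exposure at 37 degrees C, 5% CO2. Controls: DMSO neutral, bortezomib 2.3 µM final as positive.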

[3] = qHTS of pediatric cancer cell lines to identify multiple opportunities for drug repurposing: Primary screen for SJ-GBM2 cells (AID 1347091); further: potency means the concentration at half of the fitted maximal effect
Method in brief: as §1

[4] = qHTS of pediatric cancer cell lines to identify multiple opportunities for drug repurposing: Primary screen for A673 cells (AID 1347092); further: nearly all actives have a fitted effect of over 45% in size; further: potency means the concentration at half of the fitted maximal effect
Method in brief: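 Cell viability of A673 measured by CellTiter-Glo ATP luminescence after 48 hours compound exposure. Dilution series spanned 0.78 nM to 46 µM (MIPE, 11-point) or 0.59 nM to 46 µM (NPC, 8-point); bortezomib 2.3 uM positive control.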

[5] = qHTS of pediatric cancer cell lines to identify multiple opportunities for drug repurposing: Primary screen for SK-N-MC cells (AID 1347093); further: potency means the concentration at half of the fitted maximal effect
Method in brief: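 Metabolically active cells were quantified by ATP-dependent luminescence (CellTiter-Glo, 15 min at room temperature) following 48 h treatment. Cells had been plated at 500-1,000 per well and settled for 5 h beforehand.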

[6] = qHTS of pediatric cancer cell lines to identify multiple opportunities for drug repurposing: Primary screen for NB-EBc1 cells (AID 1347095); further: potency means the concentration at half of the fitted maximal effect
Method in brief: (§2)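 CRCs from 8- or 11-point titrations (lowest final 0.59 nM NPC, 0.78 nM MIPE). Cell viability: CellTiter-Glo after 48 h incubation, 15 min room-temperature development, luminescence imaging.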

[7] = qHTS of pediatric cancer cell lines to identify multiple opportunities for drug repurposing: Primary screen for Saos-2 cells (AID 1347097); further: nearly all actives have a fitted effect of over 40% in size; further: potency means the concentration at half of the fitted maximal effect
Method in brief: as §2

[8] = qHTS of pediatric cancer cell lines to identify multiple opportunities for drug repurposing: Primary screen for SK-N-SH cells (AID 1347098); further: nearly all actives have a fitted effect of over 65% in size; further: potency means the concentration at half of the fitted maximal effect
Method in brief: (§3)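 Cells (500-1,000/well) rested 5 h, then received compounds for 48 h; metabolically active cells were measured by CellTiter-Glo luminescence. Final concentrations spanned up to 46 µM (MIPE, 11-point) or 0.59 nM-46 µM (NPC, 8-point) in primary screens, 11-point in follow-ups.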

[9] = qHTS of pediatric cancer cell lines to identify multiple opportunities for drug repurposing: Primary screen for U-2 OS cells (AID 1347096); further: nearly all actives have a fitted effect of over 50% in size
Method in brief: as §3

[10] = qHTS of pediatric cancer cell lines to identify multiple opportunities for drug repurposing: Primary screen for BT-37 cells (AID 1347094); further: potency means the concentration at half of the fitted maximal effect
Method in brief: as §2

Compound | Potency [1] | Potency [2] | Potency [3] | Potency [4] | Potency [5] | Potency [6] | Potency [7] | Potency [8] | Potency [9] | Potency [10]
CN1N=C(N)c2cn([C@@H]3O[C@H](COP(=O)(O)O)[C@@H](O)[C@@H]3O)c3ncnc1c23 | 4.15 µM (active) | 14.8 µM (active) | 7.43 µM (active) | 3.72 µM (active) | 0.0042 µM (active) | 1.66 µM (active) | 2.09 µM (active) | 21.5 µM (active) |  | 
O=C1CCCC(=O)C1C(=O)c1ccc(C(F)(F)F)cc1[N+](=O)[O-] | inactive | inactive | inactive | inactive |  |  | inactive |  | inactive | 
COC(=O)[C@H](c1ccccc1Cl)N1CCc2sccc2C1 | inactive | inactive |  | 1.48 µM (active) |  | inactive |  |  | inactive | 
C[C@@H]1CCO[C@H]2Cn3cc(C(=O)NCc4ccc(F)cc4F)c(=O)c(O)c3C(=O)N12 | inactive | inactive |  | inactive | inactive |  |  | inactive |  | 
NC[C@H]1O[C@H](O[C@@H]2[C@@H](O)[C@@H](O[C@H]3O[C@H](CO)[C@@H](O)[C@H](N)[C@@H]3O)[C@H](N)C[C@@H]2N)[C@H](O)[C@@H](O)[C@H]1O | inactive | inactive |  | inactive |  | inactive | inactive |  | inactive | inactive
COc1nccc(-c2c(-c3ccc(F)cc3)ncn2C2CCNCC2)n1 | inactive | inactive |  |  | inactive | inactive |  | inactive | inactive | 
CN(C)c1ccccc1CN1CCCN(Cc2ccccc2N(C)C)C1c1ccncc1 | inactive | inactive |  | 18.7 µM (active) | 26.4 µM (active) | 20.9 µM (active) |  |  |  | 
CCCCCCCCCCCCCC(=O)N[C@H](CO)[C@H](O)c1ccc([N+](=O)[O-])cc1 | inactive | inactive |  |  | 18.7 µM (active) |  | 18.7 µM (active) |  | inactive | 13.7 µM (active)
Cc1cc2c(cc1C1(c3ccc(C(=O)O)cn3)CC1)C(C)(C)CCC2(C)C | inactive | inactive |  |  | inactive |  | inactive | inactive | inactive | inactive
O=C(NCCCCN1CCOCC1)c1cc2ccccc2o1 | inactive | inactive |  | inactive |  | inactive | inactive | 30.4 µM (active) | inactive | inactive
CN(C)CCOc1cc(-c2cn[nH]c2)ccc1NC(=O)C1COc2ccccc2O1 (centres undefined) | inactive | inactive |  | 18.7 µM (active) | 8.33 µM (active) | inactive | 2.96 µM (active) | 10.8 µM (active) | inactive | inactive
C[C@@H]1[C@H](O)[C@@H](C)C=CC=CC=CC=CC=CC=CC=C[C@H](O[C@@H]2O[C@H](C)[C@H](O)[C@H](N)[C@@H]2O)C[C@@H]2O[C@](O)(C[C@@H](O)C[C@@H](O)[C@H](O)CC[C@@H](O)C[C@@H](O)CC(=O)O[C@H]1C)C[C@H](O)[C@@H]2C(=O)O | 2.94 µM (active) | inactive |  | 0.148 µM (active) | 0.118 µM (active) |  | inactive |  | inactive | inactive
Cc1ccccc1C(C(=O)NC1CCCCC1)N(C(=O)CNc1ccc(C#N)cc1)c1cccc(F)c1 (centres undefined) | inactive | inactive |  | inactive | inactive | 23.5 µM (active) | 18.7 µM (active) | inactive | inactive | inactive
OC(c1cc(C(F)(F)F)nc2c(C(F)(F)F)cccc12)C1CCCCN1 (centres undefined) | inactive | inactive |  | 18.7 µM (active) |  |  |  | 34.1 µM (active) |  | 
CNC(=O)c1ccc2c(C(=Nc3cccc(CN(C)C)c3)c3ccccc3)c(O)[nH]c2c1 | inactive | inactive |  | 11.8 µM (active) | 23.5 µM (active) |  |  | 21.5 µM (active) | inactive | 
O=C(O)C1=CC(O)C(O)[C@H](O)C1 (some centres undefined) | inactive | inactive |  | inactive | inactive |  | inactive | inactive | inactive | inactive
COc1nccc(-c2c(-c3ccc(F)cc3)ncn2C2CCC(O)CC2)n1 (centres undefined) | inactive | inactive |  |  | inactive | inactive |  | inactive | inactive | 
CC(C)(O)CC(=O)NCCn1ccc2ncnc(Nc3ccc(Oc4cccc(C(F)(F)F)c4)c(Cl)c3)c21 | inactive | 0.469 µM (active) |  | 0.372 µM (active) | 0.743 µM (active) |  |  | 1.21 µM (active) | inactive | 24.3 µM (active)
N#CC(c1ccnc(NCCc2cccnc2)n1)c1nc2ccccc2s1 (centres undefined) | inactive | 29.6 µM (active) |  | 4.69 µM (active) | 11.8 µM (active) |  | 18.7 µM (active) |  |  | 24.3 µM (active)
CC1CCN(c2cc(N3CCN(C)CC3)ccc2NC(=O)c2cc(C#N)c[nH]2)CC1 | inactive | inactive |  | inactive | inactive |  |  | 21.5 µM (active) | inactive | inactive
COC(=O)N1CCN(Cc2cccc(NC(=O)Nc3ccc(C)nc3)c2F)CC1 | inactive | inactive |  | inactive | inactive | inactive | inactive | inactive | inactive | inactive
COc1cc(F)c(C(C)C)cc1-c1ccc(C(F)(F)F)cc1CN1C(=O)O[C@H](c2cc(C(F)(F)F)cc(C(F)(F)F)c2)[C@@H]1C | inactive | inactive |  | inactive | inactive | 14.8 µM (active) | inactive |  | inactive | 
N#Cc1ccc(Oc2ccc3c(c2)COB3O)cc1 | inactive | inactive |  | inactive | 14.8 µM (active) |  | inactive |  | inactive | 
O=C1C(c2c(O)[nH]c3ccccc23)=Nc2ccccc21 | inactive | 0.59 µM (active) |  | 0.59 µM (active) | 0.118 µM (active) |  |  |  | inactive | 
